# Experimental data: PubChem BioAssay (NCI)
# Several values for one entry are separate records, joined by “and”; a condition that tells them apart may be missing. Equal values may be shown once. This is part of a sample that, as a whole, favours compounds with a hit. Of some 83,000 tested, about 20% had one in any assay.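 The endpoint reported here, percent growth, reads 100 for growth as untreated, 0 for no net growth and -100 for all cells dead.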 Unmarked numbers belong to inactive results. Activity calls are given as the source filed them. Rule for the calls: active = growth percent below 10; inactive = the rest.
# Test system: MDA-MB-468 breast
# Assay: NCI-60 one-dose screen, 48 h (100 = growth as untreated, 0 = no growth, -100 = all killed)
# Conditions: 10 µM unless noted
row,Compound,growth
1,COc1ccc(-c2nc(-c3nc4ccc(OC)cc4[nH]3)c3ccccn23)cc1,72.2%
2,C1CN(CC2CCC(CN3CCOCC3)O2)CCO1 (stereo not given),102%
3,C=C1C(=O)O[C@H]2[C@H]1CC/C(C=Nc1c(N)cc(F)cc1Br)=C\CC[C@@]1(C)O[C@@H]21,44%
4,N#Cc1c(-c2ccc(Cl)cc2)nc(NN=Cc2ccc[nH]2)nc1N1CCOCC1,78.2%
5,COc1ccccc1S(=O)(=O)Nc1ccc2c3c(cc(CCC(=O)NCCCCNc4cccc5c4C(=O)N(C4CCC(=O)NC4=O)C5=O)cc13)C(=O)N2C (stereo not given),-35.5% (active)
6,N#CCCN1C/C(=C/c2ccc(Br)cc2)C(=O)/C(=C/c2ccc(Br)cc2)C1,-71.3% (active)
7,Cc1nnc(NC(=O)c2nc(S(=O)(=O)Cc3ccc(F)cc3)ncc2Cl)s1,-15.1% (active)
8,C=C(C)[C@@H]1CC[C@]2(CO)CC[C@]3(C)[C@H](CC[C@@H]4[C@@](C)(CCCN)[C@H](C(=C)C)CC[C@]43C)[C@@H]12,-71.4% (active)
9,CN1C2CCC1CN(c1cnc(C(=O)Nc3cc(F)cc4cccnc34)cn1)C2,13.1%
10,S=C(N/N=C/c1ccccn1)Nc1ccccn1,-1.71% (active)
11,Cc1c(Cl)cccc1NC(=S)NC(=O)c1ccccc1,33.9%
12,CCOC(=O)c1ccc(NC(=O)N2CC(C)OC(C)C2)cc1 (stereo not given),91.7%
13,CC(C)C[C@H](NC(=O)Cn1ccc(NCc2ccccc2)cc1=O)B(O)O,-41.2% (active)
14,Cc1ccc(C)c(S(=O)(=O)NC2c3ccccc3Oc3ccccc32)c1,85%
15,CN(C)c1ccc(CNCCO)cc1,105%
16,COc1cc(CCC[P+](c2ccccc2)(c2ccccc2)c2ccccc2)c(OC)c(OC)c1OC,30.3%
17,N#CC1C(=O)c2ccccc2C1c1ccccc1 (stereo not given),94.3% and 119%
18,NS(=O)(=O)Oc1ccc2nc(Nc3ccc(F)c(F)c3)ccc2c1,96.9%
19,CN(CCCCCCCCNc1ccnc2ccccc12)Cc1ccc(-c2ccc(-c3ccc(C#N)cc3)s2)cc1,-50.4% (active)
20,COc1ccc(C(=O)/C=C/c2ccc(Cl)cc2)cc1S(N)(=O)=O,57.3%

row,Compound,growth
1,Cc1ccccc1NC(=O)/C=C/c1ccc(OCCOc2ccc3c(C)cc(=O)oc3c2)cc1,104%
2,Cc1ccc(-c2cc(-c3ccccc3C)[nH]c(=O)c2C#N)s1,99.3%
3,COc1cc(/C=C/C(=O)c2ccc(O)c(CN3CCN(c4cc5c(cc4F)c(=O)c(C(=O)O)cn5C4CC4)CC3)c2)cc(OC)c1OC,6.61% (active)
4,C#CCN(C)CCCOc1ccc(NCc2ccc(/C=C/C(=O)NO)cc2)cc1Cl,-47.6% (active)
5,C(=C\c1ccncc1)/c1ccncc1,92.6%
6,O=C(/C=C/c1ccc(F)cc1)c1ccc(Nc2nc(NCCO)nc(Nc3ccc(Cl)cc3)n2)cc1,57.8%
7,Cc1ccc(/C=C/c2nn3c(-c4ccco4)nnc3s2)cc1C,107%
8,C[C@H]1OC(=O)/C=C/[C@@H](O)[C@@H](O)CCCCCCCC[C@@H]1O,97.2%
9,COc1ccccc1Nc1cc(O)c2c(=O)cc(-c3ccccc3)oc2c1,-1.72% (active)
10,O=S(=O)(O)c1cccnc1,124%
11,COc1cc(C(=O)N/N=C/c2cccc([N+](=O)[O-])c2)cc(OC)c1OC,6.95% (active)
12,COc1ccc(C(=O)c2sc3nc4c(c(C(F)(F)F)c3c2N)CN(C(C)=O)CC4)cc1OC,83.7%
13,CCOC(=O)c1[nH]cc2c1CCc1sc(Nc3ccccn3)nc1-2,46.9%
14,CCOC(=O)C1=C(C)NC(SCc2cc(=O)oc3ccc(F)cc23)=N[C@@H]1c1cccc2ccccc12,113%
15,Cc1nc2cc(-c3nn(C(C)C)c4ncnc(N)c34)ccc2o1,-37.7% (active)
16,O=[N+]([O-])c1ccc2[nH]c3nccc(NCc4cccc(Cl)c4)c3c2c1,69%
17,O=S(=O)(NCCNc1cc(-c2cn(-c3ccccc3)nc2-c2cccc(O)c2)ccn1)c1ccc(F)cc1,-22.4% (active)
18,NC(=O)c1noc(C(=O)c2ccccc2)c1N,95.5%
19,CC/C(=C/c1cc(OC)ccc1O)c1ccc2cc(OC)ccc2[o+]1,45.8%
20,O=C(O)c1cn(C2CC2)c2cc(N3CCN(C(=O)N/N=C/c4ccccc4)CC3)c(F)cc2c1=O,83.7%
